Screening data as filed in PubChem.
An excerpt weighted towards active compounds, which were near 9.2% of everything screened.
ALDH1A1 inh = blocks purified human ALDH1A1 activity; P00352; Purified ALDH1A1, NADH fluorescence, propionaldehyde substrate; Potency, µM (series often up to 75.3 µM), inactives show at the top dose activity, negative = inhibition, most hits filed as inhibitors; 7.3% of 220,000 active; AID 1030;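 also: plate controls were no enzyme wells and a reference inhibitor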
LMNA splice mod = modulators of lamin A splicing | HeLa LMNA splicing GFP/RFP minigene ratio, 48 h | Potency, µM (titrated, usually from 46.1 µM), without a hit: at the highest dose ratio change, negative = inhibition, most hits filed as inhibitors | 0.01% of 200,000 active; active = well fitted inhibition curve with a large enough effect in the signal ratio, with a control signal flat, not every such curve was filed as active; inconclusive = small, poorly fitted or top-dose-only effect, or effect the other way, or a change in a side signal; the % refers to the signal ratio; also: % is scaled to controls: 0 for no effect and ±100 for the full control effect
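S3 HeLa cells stably expressing lamin A-EGFP splicing minigene plus DsRed2, 600 cells/well, 48 h compound exposure at 37C. Laser-scanning cytometry; analysed as GFP (500-530 nm)/RFP (575-640 nm) total intensity ratio; 0.5% DMSO vehicle.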
HTT cytoprotect = protects HTT-Q103 PC12 cells, measured by ATP | PC12 HTT-Q103 induced, cytoprotection, ATP luminescence, 40 h | Potency, µM (highest dose often 56.4 µM), for inactives: cytoprotection (ATP increase), hits mostly activators | 0.14% of 230,000 active; active = well fitted curve in the direction sought with a large enough effect; inconclusive = small, poorly fitted or top-dose-only effect, or another doubt; inactive = no such curve, though single readings can be large; an effect the other way counts as inactive or inconclusive; also: % of control where 0% means no effect; nearly all actives have a fitted effect of over 45% in size
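Compounds added alongside 100 nM tebufenozide, which induces toxic Q103 huntingtin exon 1-GFP in stable PC12 cells; surviving cells quantified by luminescent ATP measurement. Medium: phenol red-free DMEM, 5% equine and 5% calf serum.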
HTT aggregate = inhibitors of mutant huntingtin aggregate formation in PC12 cells. PC12 HttQ103-GFP aggregates, Acumen cytometry, 40 h. Potency, µM (series often up to 46.1 µM), for the others: top-dose activity change, negative = inhibition, actives largely listed as inhibitors. 1.1% of 220,000 active. AID 1688; active = well fitted curve in the direction sought with a large enough effect; inconclusive = small, poorly fitted or top-dose-only effect, or another doubt; inactive = no such curve, though single readings can be large; an effect the other way counts as inactive or inconclusive; also: % is scaled to controls: 0 for no effect and ±100 for the full control effect; nearly all actives have a fitted effect of over 60% in size
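PC12/HTTQ103-GFP, ecdysone-inducible; teb 100 nM; cpd qHTS titration; GFP aggregates read on laser cytometer, Ex 488/Em 500-530 nm.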
HPGD block = HPGD (human) dehydrogenase inhibition; 4.3% of 150,000 active; P15428; Potency, µM, inactives show at the highest dose activity change, negative = inhibition, usual class: inhibitors; purified HPGD, NADH fluorescence kinetic, PGE2 substrate; also: % is scaled to controls: 0 for no effect and ±100 for the full control effect
Target sequence (P15428 whole entry, looked up): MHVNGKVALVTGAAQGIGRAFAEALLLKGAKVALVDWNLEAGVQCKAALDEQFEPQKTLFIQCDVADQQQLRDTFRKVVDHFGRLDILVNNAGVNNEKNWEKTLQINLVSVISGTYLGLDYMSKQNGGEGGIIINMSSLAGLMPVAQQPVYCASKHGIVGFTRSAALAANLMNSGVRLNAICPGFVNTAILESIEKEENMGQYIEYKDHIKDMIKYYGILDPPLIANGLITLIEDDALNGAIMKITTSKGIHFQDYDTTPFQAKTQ
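NADH formation kinetics: reaction with 30 uM PGE2 and 1 mM NAD+ (final), 20 nM enzyme, Tris-HCl pH 8 with Tween 20, after 15 min compound preincubation at room temperature. Fluorescence change, last versus first of five reads.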
KDM4E inh = inhibitors of human JMJD2E histone demethylase; AID 2147; B2RXH2; 1.6% of 230,000 active; Potency, µM (doses to about 57.1 µM), without a hit: at the highest dose activity change, negative = inhibition, usual class: inhibitors; JMJD2E catalytic domain, FDH-coupled NADH fluorescence (FDH is formaldehyde dehydrogenase);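 also: 0% = wells with enzyme and -100% = buffer wells without enzyme; nearly all actives have a fitted effect of over 50% in size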
Target sequence (B2RXH2 1-337 limits assumed): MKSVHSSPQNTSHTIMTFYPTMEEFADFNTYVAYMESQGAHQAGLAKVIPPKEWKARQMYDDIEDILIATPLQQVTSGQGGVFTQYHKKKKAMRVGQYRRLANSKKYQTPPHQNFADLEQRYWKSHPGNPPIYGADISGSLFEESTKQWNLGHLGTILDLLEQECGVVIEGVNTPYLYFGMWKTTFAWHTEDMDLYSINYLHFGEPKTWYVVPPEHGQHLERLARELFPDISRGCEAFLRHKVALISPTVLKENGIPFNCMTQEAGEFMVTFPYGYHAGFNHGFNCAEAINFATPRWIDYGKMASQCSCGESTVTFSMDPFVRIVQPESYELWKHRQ
An asterisk follows results filed as active; u = inconclusive; x = not tested or not shown; [ ] = dose if it differs, or a comment. Unless noted, calls follow the shape of the dose curve; as a rule, active = well fitted inhibition curve with a large enough effect (not every such curve was filed as active); inconclusive = small, poorly fitted or top-dose-only effect, or another doubt; inactive = no such curve, though single readings can be large or run the other way. Potency is read from the fitted curve at half-maximal effect.

SMILES	ALDH1A1 inh	LMNA splice mod	HTT cytoprotect	HTT aggregate	HPGD block	KDM4E inh
CC(C)(C)Cc1nnc(NC(=O)c2ccc([N+](=O)[O-])cc2)s1	-2.0%	-4.0%	x	15.0%	-10.6%	-0.1%
O=C1C2C3C=CC(C4CC34)C2C(=O)N1/N=C/c1ccc(-c2ccc(Cl)cc2[N+](=O)[O-])o1 (centres undefined)	u	-9.5%	-21.8%	u	u	-3.3%
COc1cccc([C@@H]2Oc3ccc(OC)cc3C(=O)[C@H]2OC(=O)Nc2ccc(C)c(Br)c2)c1	u	x	u	x	-14.2%	u
Cc1cc(C(=O)NCCc2ccc(Cl)cc2)c2c(C)nn(-c3ccccc3)c2n1	x	-8.8%[46 µM]	x	x	x	x
CCc1ccccc1N1CCN(S(=O)(=O)c2ccc(F)c(C)c2)CC1	2.7%	-16.4%	-2.9%	-29.6%	-1.1%	5.1%
O=C(CN(C(=O)c1ccccc1Cl)C1CCCCC1)Nc1ccc(Cl)c([N+](=O)[O-])c1	u	-1.1%	-109.3%	u	-5.0%	-4.0%
COc1ccc(C(C)(C)C)cc1NC(=O)c1cc(S(=O)(=O)N(C)C)ccc1N1CCCC1	-12.7%	-10.8%	-37.2%[10 µM]	-20.5%	-17.7%	u
COCCNC(=O)c1ccc2c(c1)nc(C)n2-c1cccc(F)c1	4.3%	-4.6%	-17.8%	4.2%[9.22 µM]	7.08µM*	6.2%
CCC(CC)C(=O)Nc1nnc(SCc2cc(=O)n3cccc(C)c3n2)s1	x	0.7%[46 µM]	x	x	x	x
O=C(N/N=C/c1cccc([N+](=O)[O-])c1O)c1cccs1	-8.7%	u	4.4%[10 µM]	15.8µM*	u	3.98µM*
Cc1ccc(-c2nc3ccccc3s2)cc1NC(=O)c1cc(-n2cnnc2)ccc1Cl	u	16.2%	-9.7%	21.5%	-21.6%	u
CSc1nc(C)c2cc(C)oc2n1	-5.3%	4.6%	7.4%[10 µM]	-7.3%	-13.2%	-24.8%
Cc1ccc(O)c(/C=N/NC(=O)c2[nH]ncc2Br)c1	6.9%	u	-2.2%[10 µM]	u	-21.9%	3.16µM*
CCOC(=O)N1CCc2c(sc3nc(SC(C)C)n(N)c(=O)c23)C1	4.47µM*	u	37.0%[10 µM]	u	x	-5.8%
O=C1CCCC/C1=C\Nc1ccc(O)cc1	14.1µM*	-26.2%	u	6.7%	-23.2%	u
O=c1c(-c2ccc(O[C@@H]3O[C@H](CO)[C@@H](O)[C@H](O)[C@H]3O)cc2)coc2cc(O)cc(O)c12	u	x	11.7%[1.9 µM]	x	-17.5%	u
O=C1N=C(N2CCOCC2)S/C1=C\c1ccncc1	x	x	16.9%[10 µM]	0.4%[9.22 µM]	x	-28.6%
O=C(CN1CCN(c2ccccn2)CC1)Nc1ccc(Oc2ccccc2)cc1	25.1µM*	-9.2%	-3.4%	-2.5%	5.8%	7.7%
C=CCNC(=O)c1ccc(-c2nc(-c3ccc(Cl)cc3Cl)cs2)cc1	1.3%	-1.8%	-28.4%[10 µM]	1.0%	3.98µM*	u
CCN(CC)CCCN1C(=O)C(=O)/C(=C(/O)c2ccc(Cl)cc2)C1c1ccccn1 (centres undefined)	u	-3.2%	-12.9%	-22.0%	-17.8%	-21.6%
CCc1ccc(NC(=O)c2cc(S(=O)(=O)N3CCCCCC3)ccc2F)cc1	x	8.2%[46 µM]	x	x	x	x
O=C(C(Cc1ccccc1)n1cccc1)N1CCCCC1 (centres undefined)	3.3%	-2.7%	9.2%	-17.9%	12.6µM*	3.8%
CCCCCCCC1=Cc2ccccc2C(C(C(=O)OC)C(=O)OC)N1C(=O)OC (centres undefined)	13.7%[13.5 µM]	u	u	x	-9.6%	-4.2%[11.4 µM]
O=C(CCl)Nc1ccc(Oc2cnc3ccccc3n2)cc1	0.112µM*	u	-47.2%	u	-16.0%	2.2%
COc1ccc(NC(=O)N2CCN(c3ccc([N+](=O)[O-])cc3)CC2)cc1	-8.5%	7.5%[46 µM]	-4.2%[10 µM]	6.8%[9.22 µM]	x	15.8%
SMILES	ALDH1A1 inh	LMNA splice mod	HTT cytoprotect	HTT aggregate	HPGD block	KDM4E inh
Cc1ccc(-c2ccc(/C=N/N3C(=O)C4C5C=CC(CC5)C4C3=O)o2)c([N+](=O)[O-])c1 (centres undefined)	0.891µM*	-20.3%	-0.5%	-31.5%	15.8µM*	-10.8%
CC1(C)Cc2c(sc(NC(=O)c3ccccc3)c2C(=O)O)CO1	22.4µM*	x	x	x	x	u
Cc1c(Cl)c(C(=O)NC2C3CC4CC(C3)CC2C4)nn1C (centres undefined)	u	u	-11.1%[10 µM]	-10.2%	20µM*	-6.6%
CCc1ccc(NC(=S)Nc2cccc3cnccc23)cc1	11.2µM*	-7.9%[9.22 µM]	-27.8%	-27.0%	x	u
Cc1cc(C)cc(NC(=O)CC(C)n2nc(C)cc2C)c1 (centres undefined)	x	-18.6%[46 µM]	x	x	x	x
C[C@@H](C(=O)O)/C(=C/c1ccc2c(c1)OCO2)C(=O)O	5.8%[13.5 µM]	x	4.4%[10 µM]	x	-11.0%	x
CC(=O)[C@@H]1[C@@H]2C(=O)N(C3CCCCC3)C(=O)[C@@H]2C2c3ccccc3C=CN21 (some centres undefined)	7.08µM*	10.2%	-14.2%	5.3%	u	u
CC(C)(C)NC(=O)CN(Cc1cccs1)C(=O)CN1C(=O)C(=O)c2ccccc21	0.0282µM*	x	-19.6%	-5.7%	x	-7.2%
COc1cc2c3nnc(-c4ccc(F)cc4)c-3cn(Cc3ccc(C)cc3)c2cc1OC	4.47µM*	-9.4%	-40.1%[10 µM]	-22.8%	-16.3%	u
CCC1CCC2(CC1)NNC(=S)NN2	7.51µM*	6.6%	u	-2.6%	10µM*	u
O=C(C(Cc1ccccc1)n1cccc1)N1CCN(c2cccc(Cl)c2)CC1 (centres undefined)	-4.9%	u	-47.3%	u	-9.5%	-6.7%
O=C(CSCc1ccc(C(=O)O)cc1)Nc1ccc2ccccc2c1	x	x	x	39.8µM*	x	9.5%
Cn1ccnc1Sc1nc2ccccc2nc1NS(=O)(=O)c1ccccc1	-3.1%	-13.0%	-8.0%[4.97 µM]	-12.2%[9.22 µM]	22.4µM*	u
N#CC(C#N)=CNCCN1CCN(C=C(C#N)C#N)CC1	8.0%[13.5 µM]	x	-14.5%[10 µM]	x	-11.6%	x
O=C(CC(c1ccccc1)c1ccco1)N1CCOCC1 (centres undefined)	39.8µM*	0.4%	8.8%[1.9 µM]	9.9%	17.8µM*	7.4%
O=C(Nc1cccc(C(F)(F)F)c1)c1ccc(F)c(S(=O)(=O)N2CCc3ccccc3C2)c1	x	-8.0%[46 µM]	x	x	x	x
O=C(NCCCc1ccccc1)C1CC(=O)N(c2ccc3c(c2)OCCO3)C1 (centres undefined)	-7.6%	-4.7%	9.1%[10 µM]	11.8%	-2.2%	-7.3%
CSCC[C@H](C=O)NC(=O)[C@H](CC(C)C)NC(=O)[C@H](CC(C)C)NC(C)=O	7.6%	x	10.6%	x	-2.7%	1.4%
Cc1cccc(C2c3[nH]c4ccccc4c3CCN2Cc2cccn2-c2ncccn2)c1 (centres undefined)	-7.0%	x	x	x	x	31.6µM*
O=C(NC(NC(=S)Nc1ccccc1C(=O)O)C(Cl)(Cl)Cl)c1ccco1 (centres undefined)	u	-9.3%	9.5%[10 µM]	1.6%	u	u
